Experimental data from PubChem BioAssay (NCATS).
Inconclusive results are not listed. The source made the active and inactive calls. Calls follow the shape of the dose curve; as a rule, active = well fitted inhibition curve with a large enough effect; inconclusive = small, poorly fitted or top-dose-only effect; inactive = no such curve, though single readings can be large or run the other way.

Each compound was assayed against Cytochrome P450 3A4 (Homo sapiens) (UniProt P08684) (assay: qHTS Assay for Inhibitors and Substrates of Cytochrome P450 3A4 (AID 884; also: nearly all actives have a fitted effect of over 50% in size)). Conditions: recombinant CYP3A4, Luciferin-PPXE luminescence; series mostly up to 57.1 µM.
Sequence of Cytochrome P450 3A4 (Homo sapiens) (P08684 whole entry, looked up): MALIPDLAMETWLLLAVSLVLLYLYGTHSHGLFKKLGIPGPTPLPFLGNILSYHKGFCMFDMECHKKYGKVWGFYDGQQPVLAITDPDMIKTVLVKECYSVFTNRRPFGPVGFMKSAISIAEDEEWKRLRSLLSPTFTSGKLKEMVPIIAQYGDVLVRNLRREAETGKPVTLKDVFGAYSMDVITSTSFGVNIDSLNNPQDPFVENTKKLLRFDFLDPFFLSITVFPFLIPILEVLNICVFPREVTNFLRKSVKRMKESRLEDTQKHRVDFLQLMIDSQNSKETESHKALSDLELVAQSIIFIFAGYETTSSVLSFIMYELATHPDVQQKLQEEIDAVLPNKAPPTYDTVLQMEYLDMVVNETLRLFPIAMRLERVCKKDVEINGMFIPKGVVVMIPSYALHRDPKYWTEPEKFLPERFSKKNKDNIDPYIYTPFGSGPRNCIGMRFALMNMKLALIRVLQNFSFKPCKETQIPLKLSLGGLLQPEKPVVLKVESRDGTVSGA
Procedure: NIH Molecular Libraries Screening Centers Network [MLSCN]
NIH Chemical Genomics Center [NCGC]
The P450 gene superfamily is involved in the metabolism and clearance of xenobiotics. This assay used human CYP3A4 to measure the dealkylation of luciferin-6' phenylpiperazinylyl (Luciferin-PPXE; […]) to luciferin. The luciferin is then measured by luminescence after the addition of a luciferase detection reagent. Luciferin-PPXE concentration in the assay was equal to its KM for CYP3A4. Inhibitors and some substrates limit the production of luciferin, and decrease measured luminescence.
NCGC Assay Protocol Summary:
Two uL of enzyme and substrate mix (final concentrations: 20nM CYP3A4, 25uM Luciferin-PPXE, 200mM KPO4) were dispensed into a white, solid bottom 1536-well microtiter plate. 23nL of compound was transferred by a pin tool. The plate was incubated at RT for 10 min. Two uL of an NADPH regeneration solution (Promega supplied reagent) was dispensed and the reaction was allowed to continue for 60 min at RT. Then the reaction was stopped by reconstituted luciferin detection buffer. After another 20 min of incubation the plate was read on the ViewLux (Perkin Elmer) at 60 sec exposure and 2x2 binning. This protocol was carried out with Promega-Glo reagents and further information can be found at http://www.promega.com/tbs/tb325/tb325.pdf. Data were normalized to the to AC100 inhibition (57 uM ketoconazole).
Keywords: P450, CYP3A4, Luciferase, MLSMR, MLSCN, NIH Roadmap, qHTS, NCGC
Potency is read from the fitted curve at half-maximal effect.

SMILES	Potency
Cc1ccccc1-c1cc(NCCN2CCOCC2)ncn1	inactive
CCN1CCCC1Cn1c(-c2ccccc2)nc2c(NCCOC)nc(C)nc21 (stereo not given)	20 µM (active)
Cc1nc2cnc(N(C)C)nc2n(Cc2ccc(F)cc2)c1=O	0.0251 µM (active)
CCCn1c(-c2ccc(F)cc2)nc2c(NCCN3CCSCC3)nc(C)nc21	20 µM (active)
CCNc1ncc2nc(C)c(=O)n(-c3ccc(OC)cc3)c2n1	inactive
Cc1nc(N2CCOCC2)c2nc(-c3ccccc3)n(CC3CCN(C)CC3)c2n1	inactive
Cn1c(=O)c(-c2cccc(C#N)c2)nc2cnc(Oc3ccccc3)nc21	inactive
Cc1noc(C)c1-c1cncnc1NCc1ccccc1	2 µM (active)
CCCn1c(-c2ccc(F)cc2)nc2c(NCCCN3CCCCC3C)nc(C)nc21 (stereo not given)	10 µM (active)
CCCn1c(C)nc2c(NCCCN3CCCCC3C)nc(C)nc21 (stereo not given)	inactive
CS(=O)(=O)N1CCC2(CCN(C(c3ccccc3)c3ccccc3)CC2)CC1	inactive
COC(=O)N1CCC2(CC1)CCN(c1ccccc1)CC2	inactive
COc1ccc2[nH]cc(CCNc3ncncc3-c3ccc(N(C)C)cc3)c2c1	0.501 µM (active)
O=C(c1ccco1)N1CCC2(CC1)CN(c1ccc(-c3ccccc3)cc1)C2	inactive
COc1cccc(-c2cncnc2-n2ccnc2)c1	0.316 µM (active)
Cc1nc(NCc2ccccc2)c2nc(-c3ccccc3)n(CCN3CCCCC3)c2n1	2.51 µM (active)
CCCn1c(-c2ccc(F)cc2)nc2c(NCCCN3CCOCC3)nc(C)nc21	5.01 µM (active)
c1ccc(CNc2ncnc3ccc(-c4cccnc4)cc23)cc1	1.26 µM (active)
Cc1cccc(CNc2ncncc2-c2cccc(C#N)c2)c1	0.199 µM (active)
COc1ccc2[nH]cc(CCNc3ncncc3-c3c(C)noc3C)c2c1	0.794 µM (active)

SMILES	Potency
Cc1ccccc1-c1cc(Nc2ccccc2)ncn1	inactive
COc1cccc(-c2ccc3ncnc(NCc4cccs4)c3c2)c1	7.94 µM (active)
Cn1c(=O)c(-c2ccc(Cl)cc2)nc2cnc(Oc3cccc(Cl)c3)nc21	inactive
COc1ccccc1CCn1c(=O)c(-c2cccc(F)c2)nc2cncnc21	3.16 µM (active)
COc1cccc(-c2cncnc2N(C)Cc2ccco2)c1	2.51 µM (active)
O=C(c1cnccn1)N1CCC2(CC1)CCN(C(c1ccccc1)c1ccccc1)CC2	inactive
CCCn1c(-c2ccc(F)cc2)nc2c(NCC(C)(C)CN(C)C)nc(C)nc21	15.8 µM (active)
CCN(CC)CCCCn1c(-c2ccccc2)nc2c(NCc3ccccc3)nc(C)nc21	7.94 µM (active)
Cc1nc(NCCO)c2nc(-c3ccccc3)n(CCCN(C)C)c2n1	inactive
COCC(=O)N1CCC[C@@]2(CCN(C(=O)Nc3cccc(C#N)c3)C2)C1	inactive
FC(F)(F)c1cc(CN2CCCC3(CCNCC3)C2)cc(C(F)(F)F)c1	7.94 µM (active)
CCCn1c(C)nc2c(NCCN3CCCC3)nc(C)nc21	inactive
N#Cc1cccc(-c2nc3cnc(Oc4cccc(Cl)c4)nc3n(C3CC3)c2=O)c1	inactive
O=C(c1ccco1)N1CCC[C@@]2(CCN(c3ccncc3)C2)C1	1.26 µM (active)
O=C(Oc1ccccc1)N1CCC2(CC1)CN(c1ccccc1)C2	inactive
O=C(c1cnccn1)N1CCC2(CCCN(c3ccccc3)C2)CC1	1.58 µM (active)
CN1CCN(c2ncc3nc(-c4ccc(Cl)cc4)c(=O)n(Cc4cccs4)c3n2)CC1	inactive
CCCn1c(C)nc2c(NC(C)CN(C)C)nc(C)nc21 (stereo not given)	inactive
CCCn1c(-c2ccc(F)cc2)nc2c(N3CCN(CCC(=O)OCC)CC3)nc(C)nc21	12.6 µM (active)
COCCNc1nc(C)nc2c1nc(-c1ccccc1)n2C1CCN(Cc2ccccc2)C1 (stereo not given)	12.6 µM (active)
